Screening results from PubChem.
mHTT-CaM PPI inh = mHTT-calmodulin interaction abrogation; AID 1671202; AlphaScreen His-mHTT/GST-CaM binding, luminescence; inhibition, % at 15 µM; hit rate 3.6% among 190,000; P42858;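 note: 0% = both proteins with DMSO and 100% = one protein alone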
Pf apPOL block = Pf-apPOL DNA polymerase inhibition | Recombinant Pf-apPOL, molecular beacon fluorescence, 1.5 h | inhibition, % at 10 µM | hit rate 0.25% among 210,000
Starred values were filed as active, the others as inactive. Sampled rows, rich in hits. Any-hit rate of the full collection: about 3.5%. Cut-off read from the data, not from the text of the source: active = inhibition above about 50%; inactive = the rest.

N#CCCOc1ccc(Cl)cc1Cl was read as Pf apPOL block 7.
CC(C)n1c(CC2CCN(C(=O)c3cc(-c4cccs4)[nH]n3)C2)nc2cccnc21 (stereo unspecified) was read as mHTT-CaM PPI inh 19 and Pf apPOL block -3.
`COc1ccc(C2CCCN2C(=O)Nc2cc(OC)c(OC)c(OC)c2)cc1` (stereo unspecified) gave mHTT-CaM PPI inh 11 and Pf apPOL block -1.
CC1CCN(Cc2cc(Cn3ccnc3)c3cccnc3c2O)CC1 was read as mHTT-CaM PPI inh 100* and Pf apPOL block 5.
COc1cc(Br)c(CNCc2ccc3c(c2)OCO3)cc1OC was read as mHTT-CaM PPI inh -3 and Pf apPOL block -2.
Screening N#Cc1ccccc1CO/N=C1\CCCc2nonc21 returned mHTT-CaM PPI inh inactive and Pf apPOL block 0.
O=C(Nc1ccc2ncnc(N3CCCCC3)c2c1)c1ccccc1F was read as mHTT-CaM PPI inh 55* and Pf apPOL block 2.
For O=C(CN1CCC2(CC1)N=C(c1cccc(Cl)c1)C(=O)N2)Nc1ccc(Cl)cc1 the results were mHTT-CaM PPI inh 88* and Pf apPOL block 3.
For CCOc1cccc(C(Nc2ccccn2)c2ccc3ccc(C)nc3c2O)c1O (stereo unspecified) the results were mHTT-CaM PPI inh 67* and Pf apPOL block -7.
COc1ccc(CCN2CC(C(=O)NC3CC3)CC2=O)cc1OC (stereo unspecified) was read as mHTT-CaM PPI inh -2 and Pf apPOL block -8.
For C=CCNC(=O)C1CCC(c2cccc(C)c2)N(C(=O)NC(C)C)C1 (stereo unspecified) the results were mHTT-CaM PPI inh 2 and Pf apPOL block 3.
For c1ccc(-c2ccc3ccccc3n2)nc1 the results were mHTT-CaM PPI inh -1.
`O=C(Nc1cc(Br)cc2cccnc12)c1ccccc1Br` gave mHTT-CaM PPI inh -4 and Pf apPOL block -5.
`Cc1ccc(Nc2c([N+](=O)[O-])cc([N+](=O)[O-])c3cccnc23)cc1` gave mHTT-CaM PPI inh 51* and Pf apPOL block -2.
Screening CC(C)(C)OC(=O)N1C[C@@]23C[C@H](c4ccc(F)cc4)[C@@H](C[C@@H]2S1(=O)=O)O3 returned mHTT-CaM PPI inh 1 and Pf apPOL block -1.
CC1C(=O)N(Cc2cn(CCC3OCCCO3)nn2)CCS(=O)(=O)N1Cc1ccc(-c2cccc(N(C)C)c2)cc1 (stereo unspecified) was read as mHTT-CaM PPI inh 40 and Pf apPOL block -2.
Screening Cc1nc(-c2cnccn2)nc2c1CCC(=O)N2Cc1ccccn1 returned mHTT-CaM PPI inh 99* and Pf apPOL block -22.
Cc1cccc(NC(=O)c2oc3ccc(S(=O)(=O)N4CCCC4)cc3c2C)c1C was read as mHTT-CaM PPI inh 20 and Pf apPOL block -10.
For COc1ccc(N2CCN(C(=O)c3ccc4c(c3)N(C)C(=O)C3CCCCN43)CC2)cc1 (stereo unspecified) the results were mHTT-CaM PPI inh 7 and Pf apPOL block -1.
`COc1ccc(OC)c(C2N(c3ccc(Cl)c(Cl)c3)C(=O)C3CCCN32)c1` (stereo unspecified) gave mHTT-CaM PPI inh 100* and Pf apPOL block -2.
`COc1cc(OC)cc(C2=Cc3ccccc3C(CC(C)=O)N2c2ccc(-c3cccs3)cc2)c1` (stereo unspecified) gave mHTT-CaM PPI inh 40 and Pf apPOL block -3.
Screening Cc1ccc(-c2cn(C3CN(C(=O)C4CCC4)C3)nn2)cc1 returned mHTT-CaM PPI inh 3 and Pf apPOL block -2.
CC1CCCCC1NC(=O)C1(C)Cn2c(cc3sccc32)C(=O)N1C1CCCCC1 (stereo unspecified) was read as mHTT-CaM PPI inh -2 and Pf apPOL block -4.
For CCN(CCCNC(=O)CC(C(=O)N1CCc2ccccc21)n1ccnc1)c1cccc(C)c1 (stereo unspecified) the results were mHTT-CaM PPI inh 74* and Pf apPOL block -10.
Screening COc1ccc(O)c(C(=O)C=Cc2ccc3c(c2)OCCO3)c1 returned mHTT-CaM PPI inh 61* and Pf apPOL block 6.
Screening Fc1ccccc1C1=CC(c2ccc(Br)cc2)n2ncnc2N1 (stereo unspecified) returned mHTT-CaM PPI inh 23 and Pf apPOL block -4.
Cc1cccc(COC[C@H](Cc2ccccc2)N2CCN(C(=O)c3cccc(Cl)c3)CCC2=O)c1 was read as mHTT-CaM PPI inh 98* and Pf apPOL block -4.
CCc1ccccc1NC(=O)c1csc(-c2ccc(C)n2C)n1 was read as mHTT-CaM PPI inh 35 and Pf apPOL block -3.
Screening O=C1NC(c2ccc3c(c2)OCO3)Nc2sc3c(c21)CCCC3 (stereo unspecified) returned mHTT-CaM PPI inh 1 and Pf apPOL block -8.
Cc1cc(C)c(S(=O)(=O)N=C2C=CC(=O)c3ccccc32)c(C)c1 was read as mHTT-CaM PPI inh 66* and Pf apPOL block 0.
CC(C)c1nc2c(c(=O)n1CC(=O)Nc1cccc(F)c1)CCN(Cc1ccccc1)C2 was read as mHTT-CaM PPI inh 84* and Pf apPOL block -4.
Screening CC(NC(=O)Nc1ccc(Cl)c(Cl)c1)c1ccccc1 (stereo unspecified) returned mHTT-CaM PPI inh 73* and Pf apPOL block -1.
CC(=O)C1=C(C)NC(SCC(=O)c2ccc(Cl)cc2)=C(C#N)C1c1cccc([N+](=O)[O-])c1 (stereo unspecified) was read as mHTT-CaM PPI inh 38 and Pf apPOL block -7.
Screening O=C(Cc1nc(-c2cnccn2)n[nH]1)NCc1ccccc1 returned mHTT-CaM PPI inh 24 and Pf apPOL block 4.
Screening Cc1cc(C)cc(NC(=O)CN2C(=O)CC(c3ccccc3)=Nc3cccnc32)c1 returned mHTT-CaM PPI inh -11 and Pf apPOL block 2.
COc1ccc(-n2nc(N)c(C(N)=O)n2)cc1 was read as mHTT-CaM PPI inh -4 and Pf apPOL block -5.
For COc1ccc(N2C(=O)CC(Sc3nc(N)c(C#N)c(-c4ccc(C)cc4)c3C#N)C2=O)cc1 (stereo unspecified) the results were mHTT-CaM PPI inh 2 and Pf apPOL block 16.
Screening CC(Cl)C(=O)Nc1c(Cc2ccccc2)nc2ccccn12 (stereo unspecified) returned mHTT-CaM PPI inh 44 and Pf apPOL block 72*.
`Cc1ccc2c(c1)N(C)/C(=C/c1cccc[n+]1C)C=C2` gave mHTT-CaM PPI inh 17 and Pf apPOL block -5.
For O=C1Nc2ccccc2C1=Cc1cn[nH]c1-c1cccs1 the results were Pf apPOL block -4.
Screening O=C(CSc1nnc(NC(=O)NC2CCCCC2)s1)NCc1ccc2c(c1)OCO2 returned mHTT-CaM PPI inh -11 and Pf apPOL block -8.
Screening O=C(COc1ccc(F)cc1)Nc1nnc(C2CC(=O)N(c3ccc(F)cc3)C2)o1 (stereo unspecified) returned mHTT-CaM PPI inh 68* and Pf apPOL block -2.
Screening CCOc1ccc(C(=O)N2CCN=C2N2CCC(C)CC2)cc1 returned mHTT-CaM PPI inh 4 and Pf apPOL block -6.
Cc1ccc(Nc2nccc(C3CCCN(C(=O)C4CCC4)C3)n2)cc1 (stereo unspecified) was read as mHTT-CaM PPI inh 47 and Pf apPOL block -4.
Screening COc1cccc(NC(=O)CC2Nc3ccccc3NC2=O)c1 (stereo unspecified) returned mHTT-CaM PPI inh 8 and Pf apPOL block 3.
`O=C(Nc1ccccc1-c1nc(-c2ccc(Cl)cc2)no1)c1ccc(Cl)c(Cl)c1` gave Pf apPOL block 5.
